Inconclusive results are not listed. Active and inactive are the calls of the source. Calls come from the whole dose curve; as a rule, active = well fitted inhibition curve with a large enough effect; inconclusive = small, poorly fitted or top-dose-only effect; inactive = no such curve, though single readings can be large or run the other way.
assay: InCell qHTS Assay for Inhibitors of the mTORC1 Signaling Pathway in MEF (Tsc2-/-, p53-/-) Cells: Hit Validation; settings: phospho-rpS6 immunofluorescence, 24 h; activity change, negative = inhibition: at 38.3 µM (top of the series);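 note: phospho-S6 Ser235/236 signal normalized to propidium iodide cell count per well; nearly all actives have a fitted effect of over 75% in size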
Potency is the fitted concentration of half-maximal effect.

**Q.** With `COc1ccc(Cl)cc1NC(=O)CCCS(=O)(=O)c1nc(-c2ccc(OC)c(OC)c2)cc(C(F)(F)F)n1` as the compound, how does the Potency read?
**A.** 14.7 µM (active)

**Q.** For `Cc1ccccc1C(=O)N1CCN(CCc2ccccn2)CC1`, which activity change, negative = inhibition is on record?
**A.** -100%

**Q.** With `Cc1nn(CC(=O)N2CCN(c3ccccc3F)CC2)c(=O)c2cccn12` as the compound, how does the activity change, negative = inhibition read?
**A.** -100%

**Q.** With `Cc1ccc(C)c(CN2C(=O)C(=O)c3ccccc32)c1` as the compound, how does the activity change, negative = inhibition read?
**A.** -100%

**Q.** With `CCCSc1oc(-c2ccco2)nc1S(=O)(=O)c1ccc(Br)cc1` as the compound, how does the activity change, negative = inhibition read?
**A.** -100%

**Q.** With `Nc1nc(Nc2ccccc2F)sc1C(=O)c1ccc(Cl)cc1` as the compound, how does the activity change, negative = inhibition read?
**A.** -100%

**Q.** Which activity change, negative = inhibition does the source give for `Cc1ccc(S(=O)(=O)c2nnn3c2nc(NC2CCCCC2)c2sccc23)cc1C` here?
**A.** -100%

**Q.** For `CN(C)c1ccc(NC(=O)Cn2cc(S(=O)(=O)Cc3ccccc3Cl)c3ccccc32)cc1`, which activity change, negative = inhibition is on record?
**A.** -29.2%

**Q.** For `COc1ccccc1-c1cc(C(=O)Nc2cc(OC)c(OC)c(OC)c2)no1`, which activity change, negative = inhibition is on record?
**A.** 1.72%

**Q.** With `COc1ccc(C)cc1NC(=O)CCNS(=O)(=O)c1cccc2nonc12` as the compound, how does the activity change, negative = inhibition read?
**A.** -100%

**Q.** Which activity change, negative = inhibition does the source give for `Cc1ccc2c(c1)cc(C(=O)Nc1ccccc1C)n2C` here?
**A.** -18.6%

**Q.** Which activity change, negative = inhibition does the source give for `CCOc1cc(C2CC(=O)Nc3cc4c(cc32)OCCO4)ccc1O` (configuration not stated) here?
**A.** -100%

**Q.** With `CCOc1ccc(Nc2nc(-c3cccc(Cl)c3)c3c(n2)-c2ccccc2OC3)cc1` as the compound, how does the activity change, negative = inhibition read?
**A.** -100%

**Q.** With `Cc1ccc(NC(=O)CCS(=O)(=O)c2ccc3nc(C)sc3c2)cc1` as the compound, how does the activity change, negative = inhibition read?
**A.** -100%

**Q.** Which Potency does the source give for `COc1ccc2nc(NC(=O)c3nc(S(=O)(=O)Cc4ccccc4F)ncc3Cl)sc2c1` here?
**A.** 2.33 µM (active)

**Q.** Which activity change, negative = inhibition does the source give for `Cc1ccc(C)c(N2CCN(CCCNC(=O)C3COc4ccccc4C3)CC2)c1` (configuration not stated) here?
**A.** -100%

**Q.** With `COc1cc(OC)c(NS(=O)(=O)c2ccc3c(c2)CCCN3C(C)=O)cc1Cl` as the compound, how does the activity change, negative = inhibition read?
**A.** -100%

**Q.** Which Potency does the source give for `CCS(=O)(=O)c1ncc(Cl)c(C(=O)N2CCN(c3ccc(OC)cc3)CC2)n1` here?
**A.** 4.65 µM (active)

**Q.** Which Potency does the source give for `CCNC(=O)c1c(NC(=O)c2nc(S(=O)(=O)CC)ncc2Cl)sc2c1CCCC2` here?
**A.** 2.07 µM (active)

**Q.** With `COc1ccc(CC(=O)Nc2sc3c(c2C(=O)Nc2cccc(C)c2)CCCCC3)cc1` as the compound, how does the activity change, negative = inhibition read?
**A.** -17.5%

**Q.** Which activity change, negative = inhibition does the source give for `Fc1ccc(Nc2nc3nonc3nc2Nc2cccc(C(F)(F)F)c2)cc1` here?
**A.** -100%

**Q.** For `O=C(Cn1c(=O)n(Cc2ccc3c(c2)OCO3)c(=O)c2ccc(C(=O)NC3CCCCC3)cc21)Nc1ccccc1F`, which Potency is on record?
**A.** 5.21 µM (active)

**Q.** With `CCN1CCN(C(=O)Cn2ncc3c4ccccc4n(Cc4c(C)cc(C)cc4C)c3c2=O)CC1` as the compound, how does the activity change, negative = inhibition read?
**A.** -100%

**Q.** Which activity change, negative = inhibition does the source give for `Cc1ccc(C)c(NC(=O)Nc2cc3c(cc2N2CCCCC2)n(C)c(=O)n3C)c1` here?
**A.** -100%

**Q.** For `Cc1ccc(CN(Cc2ccco2)C(=O)c2cccc(C)c2)cc1`, which activity change, negative = inhibition is on record?
**A.** -100%

**Q.** With `CCN1C(=O)c2ccccc2Sc2ccc(NC(=O)Cc3ccc(OC)cc3)cc21` as the compound, how does the activity change, negative = inhibition read?
**A.** -100%

**Q.** For `Cc1cccc(N2CCN(c3ncnc4c3nc3n4CCCCC3)CC2C)c1` (configuration not stated), which Potency is on record?
**A.** 5.85 µM (active)

**Q.** With `Cc1ccc(-c2nnc(C3CCN(S(=O)(=O)c4ccc(C)c(C)c4)CC3)o2)cc1` as the compound, how does the activity change, negative = inhibition read?
**A.** -100%

**Q.** Which activity change, negative = inhibition does the source give for `O=C(NCc1ccc(F)cc1)c1ccc2c(Cl)c3c(nc2c1)CCCC3` here?
**A.** -100%

**Q.** With `N#Cc1ccc(-c2cccs2)nc1SCc1c(F)cccc1Cl` as the compound, how does the activity change, negative = inhibition read?
**A.** -16.8%

**Q.** With `COc1ccc(S(=O)(=O)N(C(=O)c2ccncc2)c2ccc3oc(C)c(C(C)=O)c3c2)cc1` as the compound, how does the activity change, negative = inhibition read?
**A.** -100%

**Q.** With `COc1ccc(NC(=O)Cn2c(=O)n(-c3ccccc3)c(=O)c3ccc(C(=O)NCc4ccc5c(c4)OCO5)cc32)cc1` as the compound, how does the activity change, negative = inhibition read?
**A.** -21.2%

**Q.** With `CC1=C(C(=O)OC2CCCC2)C(c2ccccc2Cl)CC(=O)N1` (configuration not stated) as the compound, how does the activity change, negative = inhibition read?
**A.** -100%

**Q.** Which activity change, negative = inhibition does the source give for `Cc1ccc(Nc2nnc(-c3ccc(C)c(S(=O)(=O)N4CCOCC4)c3)c3ccccc23)c(C)c1` here?
**A.** -100%

**Q.** For `CCc1nn(CC(=O)NCc2ccccc2)c(=O)c2cccn12`, which activity change, negative = inhibition is on record?
**A.** -100%

**Q.** For `CCOc1cc(CNCCSc2nnnn2C)cc(Cl)c1OCc1ccc(Cl)cc1`, which activity change, negative = inhibition is on record?
**A.** -100%

**Q.** With `CCOC(=O)N1CCN(Cc2nc3cc(NC(C)=O)ccc3n2C(C)C)CC1` as the compound, how does the activity change, negative = inhibition read?
**A.** -100%

Source: PubChem BioAssay AID651791 (National Center for Advancing Translational Sciences (NCATS), 2012)
